Compound activity (PubChem BioAssay)
ID4 SMM: binders of human ID4 protein | 1.2% of 31,000 active | small molecule microarray, Flag-ID4 binding, fluorescence F/B | AID 624137 | P47928 | calls only; call rule not given here;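 further: a binder raises fluorescence above local background on the spot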
Target sequence (P47928 whole entry, looked up): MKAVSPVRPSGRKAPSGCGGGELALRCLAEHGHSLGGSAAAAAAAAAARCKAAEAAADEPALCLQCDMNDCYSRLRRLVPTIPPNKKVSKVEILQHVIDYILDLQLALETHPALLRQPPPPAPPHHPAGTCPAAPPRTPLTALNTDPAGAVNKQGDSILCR
mut p53 react: re-activators of the mutant p53 pathway. 1.5% of 28,000 active. SW480 PUMA-promoter luciferase, p53 mutant reactivation. AID 624151. activation, % at 9.98 µM; in the data active means activation above about 52%
STK33 kin inh: human STK33 kinase inhibition. Q9BYT3. ADP-Glo luminescence, MBP substrate. inhibition, % at 12.5 µM. 0.44% of 27,000 active; in the data active means inhibition above about 20%
Numbers without * were called inactive; i = inactive; · = not tested or not shown; + = active, no number. The list is not random: actives were taken first. Their share in the collection is about 2.1%.

SMILES | ID4 SMM | mut p53 react | STK33 kin inh
CNC[C@H]1Oc2ncc(C3=CCCC3)cc2C(=O)N([C@H](C)CO)C[C@H]1C | + | 0.6 | ·
COc1ccc(NC(=O)COc2ccc(Cl)c(C)c2)c([N+](=O)[O-])c1 | i | 74.1* | -1.4
Cc1ccc(NC(=O)CNC(=O)c2ccc([N+](=O)[O-])cc2)cc1 | i | 8.4 | -1.8
CN(Cc1nc(-c2ccccc2)no1)S(=O)(=O)c1ccccc1 | i | 9.8 | -2.7
COC(=O)c1ccc(NC(=O)C2CCCCC2C(=O)O)cc1 (stereo not drawn) | i | -3.4 | -1.4
COc1ccc(CCC(=O)c2ccc(OC)cc2O)cc1 | i | 58.5* | -1.6
Cc1ccc(-n2c(SCC(=O)Nc3c(F)cc(F)cc3Br)nc3ccccc3c2=O)cc1 | i | -6.5 | -0.4
CC(C)c1onc(-c2c(Cl)cccc2Cl)c1COc1ccc(/C=C/c2cccc(C(=O)O)c2)c(Cl)c1 | i | 67.2* | ·
COc1ccc2c(C)nc(Nc3nc(C)cc(=O)[nH]3)nc2c1 | i | 72.7* | 2.4
C[C@H](CO)N1C[C@H](C)[C@H](CN(C)S(=O)(=O)c2cn(C)cn2)Oc2ccc(NC(=O)CCCN(C)C)cc2C1=O | · | · | -0.7
CSc1cccc(NC(=O)Cn2cc(Br)c([N+](=O)[O-])n2)c1 | i | 4.0 | 1.0
Cn1c(SCC(=O)Nc2cccc(C(F)(F)F)c2)nnc1-c1cc2cc(Cl)ccc2o1 | i | 20.2 | 2.8
Cc1cc(=O)oc2cc(NC(=S)NCc3ccccn3)ccc12 | i | 81.2* | 2.5
Cc1ccc(OCC(=O)Nc2cccc(C(=O)O)c2)c(Br)c1 | i | -84.2 | 2.3
Cc1cccc(NC(=O)c2cc(NC(=O)C3CCCCC3C(=O)O)ccc2N2CCCCC2)c1 (stereo not drawn) | i | -15.7 | -9.6
Cc1cc(C(F)(F)F)nn1CCCNC(=O)c1cccs1 | i | 1.6 | 1.1
O=C1O[C@H](c2ccccc2)[C@H](c2ccccc2)N2[C@H]1[C@@H](C(=O)N1CCCCCCC1)[C@]1(C(=O)Nc3ccc(C#CC4(O)CCCCCC4)cc31)[C@H]2c1ccc(OCCO)cc1 | · | · | 18.5
Cn1ccc2cc(NC(=O)Nc3cccnc3)ccc21 | + | 79.8* | ·
COCCn1c(SCC(=O)N2CCOCC2)nc2c(c1=O)SC(C)C2 (stereo not drawn) | i | 5.3 | ·
C[C@H]1CN([C@@H](C)CO)C(=O)CCCn2nncc2CO[C@H]1CN(C)CC1CCCCC1 | i | · | -0.6
COc1ccc(Cl)cc1NC(=O)CN(C)S(=O)(=O)c1c(C)cc(C)cc1C | i | 4.3 | 0.9
Cc1cc(C)nc(NS(=O)(=O)c2ccc(NC(=S)NC(=O)c3ccccc3)cc2)n1 | i | 2.3 | 1.5
C[C@@H]1CN([C@@H](C)CO)C(=O)c2cc(-c3ccncc3)cnc2O[C@H]1CN(C)Cc1ccc(Oc2ccccc2)cc1 | + | -17.6 | ·
COc1cc(/C=C/C(=O)NCC(O)c2ccc(O)cc2)ccc1O (stereo not drawn) | · | 16.4 | -3.2
CCOc1ccc(NC(=O)CSc2nnc(-c3ccc(Cl)cc3)n2C)cc1 | i | 2.5 | 1.1
SMILES | ID4 SMM | mut p53 react | STK33 kin inh
CC(Oc1ccccc1F)C(=O)Nc1ccccc1[N+](=O)[O-] (stereo not drawn) | i | 57.3* | -2.2
O=S(=O)(NC[C@@H]1CCCN(Cc2ccc(OCCO)cc2)C1)c1cccc2cccnc12 | · | · | -2.7
O=C(Cn1c(COc2ccccc2)nc2ccccc21)N1CCOCC1 | i | -11.8 | 0.9
COc1ccc(C#Cc2ccc3c(c2)[C@]2(C(=O)N3)[C@H](C(=O)N3CCN(c4ncccn4)CC3)[C@H]3C(=O)O[C@H](c4ccccc4)[C@H](c4ccccc4)N3[C@@H]2c2ccccc2OCCO)cc1 | · | · | 8.3
COc1ccc(NC(=O)COc2ccc(Br)cc2Cl)c([N+](=O)[O-])c1 | i | 26.3 | 0.4
Cn1cnnc1SCc1nc2ccc([N+](=O)[O-])cc2[nH]1 | i | -16.9 | -1.8
C[C@H](CO)N1C[C@H](C)[C@@H](CN(C)C(=O)Nc2ccccc2)Oc2ccc(NC(=O)Cc3ccccc3)cc2CC1=O | i | 5.3 | ·
COc1ccccc1Nc1nc(N)nc(CSc2ncccn2)n1 | i | 85.7* | -0.4
C[C@@H]1CN([C@H](C)CO)C(=O)c2cc(-c3ccncc3)cnc2O[C@H]1CN(C)C(=O)NC1CCCC1 | + | 5.3 | ·
O=C(CN1C(=O)S/C(=C\C=C\c2ccccc2)C1=O)Nc1cccc(O)c1 | i | 59.2* | ·
Cc1ccc(C(=O)CSc2nc(C)nc3sc4c(c23)CCCC4)cc1 | i | -4.1 | 0.3
O=C1O[C@H](c2ccccc2)[C@H](c2ccccc2)N2[C@H]1[C@@H](C(=O)N1CCCCCCC1)[C@]1(C(=O)Nc3ccc(C#CC4(O)CCCCCC4)cc31)[C@H]2c1ccccc1OCCO | i | · | 20.8*
C[C@H](CO)N1C[C@H](C)[C@H](CN(C)C(=O)NC2CCCCC2)Oc2ncc(-c3ccc(F)cc3)cc2C1=O | · | · | -6.5
O=c1c(Cl)c(NCc2ccco2)cnn1-c1ccccc1 | · | · | -0.7
C[C@H](CO)N1C[C@H](C)[C@@H](CN(C)S(=O)(=O)c2cccs2)Oc2ccc(NC(=O)CCCN(C)C)cc2C1=O | + | 6.2 | ·
O=C(CSc1n[nH]c(-c2ccccc2Cl)n1)c1ccc(O)c(O)c1 | i | 13.6 | -0.9
C[C@H]1CN([C@@H](C)CO)C(=O)c2cc(-c3cccnc3)cnc2O[C@@H]1CN(C)C(=O)C1CCOCC1 | · | 4.6 | ·
O=C(Nc1ccccc1C(=O)O)c1cccc(S(=O)(=O)NCc2ccccc2)c1 | i | 7.2 | -2.5
CCOc1ccc(-c2nnc(SCC(=O)c3ccccc3N)n2C)cc1 | i | 67.4* | -0.4
COc1ccc(OC)c(NC(=O)c2ccc(C)c(S(=O)(=O)Nc3ccc(C)cc3)c2)c1 | + | 0.9 | -1.6
O=C1O[C@@H](c2ccccc2)[C@@H](c2ccccc2)N2[C@@H](c3ccccc3OCCO)[C@]3(C(=O)Nc4ccc(C#CCCO)cc43)[C@@H](C(=O)N3CCN(c4ncccn4)CC3)[C@H]12 | i | · | 17.8
COc1cccc(C(=O)Nc2ccc(NC(=O)C3CCCCC3C(=O)O)cc2)c1 (stereo not drawn) | + | -9.9 | 0.6
Cc1cc(O)c2c(c1)C(=O)C13C(C2=O)C(=O)C2C(O)C1C1C(O)C3C(=O)C3C(=O)c4c(O)cc(C)cc4C(=O)C321 (stereo not drawn) | · | · | -1.1
COc1cc(-c2oc3cc(O)c(OC)c(O)c3c(=O)c2OC)ccc1O | · | -42.2 | 15.9
Nc1nc(SCC(=O)c2ccccc2)nc2sc3c(c12)CCC3 | i | 113.5* | 4.9
SMILES | ID4 SMM | mut p53 react | STK33 kin inh
O=C1N(CCS(=O)(=O)c2ccccc2)c2ccccc2[C@H]2OC(c3ccc(OCCCO)cc3)=N[C@@]12CCS(=O)(=O)c1ccccc1 | · | · | -2.1
CC(Oc1ccc(Cl)cc1Cl)C(=O)Nc1cccc(-c2nnc(-c3ccccc3)o2)c1 (stereo not drawn) | i | 80.7* | 3.1
O=c1c(O)c(-c2ccc(O)c(O)c2)oc2cc(O)cc(O)c12 | i | 41.4 | 38.3*
O=c1c(-c2ccc(O)cc2)coc2cc(O)cc(O)c12 | i | 53.0* | 8.7
COc1ccc(NC(=O)c2ccco2)cc1NC(=O)C(C)Oc1ccc(Cl)cc1Cl (stereo not drawn) | i | -9.5 | 5.1
Cc1ccc(S(=O)(=O)NC2CCN(Cc3ccc(OCCO)cc3)CC2)cc1 | + | · | 2.4
COc1ccc(OC)c(NC(=O)CSc2nnc(-c3ccc(Cl)cc3Cl)n2C)c1 | i | -4.6 | 1.3
Cc1ccc2oc(-c3ccc(NC(=O)Cn4c(=O)oc5ccccc54)cc3)nc2c1 | i | 60.3* | 5.2
O=S(=O)(N[C@@H]1CCCN(Cc2cccc(OCCO)c2)C1)c1ccc(Cl)c(Cl)c1 | · | · | -0.1
O=C1O[C@H](c2ccccc2)[C@H](c2ccccc2)N2[C@H]1[C@@H](C(=O)N1CCCCCCC1)[C@]1(C(=O)Nc3ccc(C#CC4=CCCCC4)cc31)[C@H]2c1ccc(OCCO)cc1 | · | · | 22.2*
COc1ccc(C(=O)CSc2ncnc3sc4c(c23)CCCC4)cc1 | i | 1.8 | -0.9
Cc1cccc(C)c1OCC(=O)Nc1ccccc1C#N | i | 9.0 | 0.7
O=C(CSc1nnc(Nc2ccccc2)n1-c1ccccc1)Nc1ccc2c(c1)COC2=O | i | -16.5 | -2.9
COc1cc(-c2oc3cc(O)cc(O)c3c(=O)c2O)ccc1O | i | · | 52.5*
